# Test results reported in PubChem BioAssay AID1159580 (chemical genetic matrix, 2015).
# Several values for one entry are separate records, joined by “and”; a condition that tells them apart may be missing. Equal entries are not always repeated. The whole screen tested about 5,500 compounds, of which about 2,000 (36%) were called active. Roughly 18% stayed inconclusive and do not appear here. The list shows a part of the results. A number with no mark means an inactive call. No stated cut-off is given here; in the data, active means normalized growth mostly below about 0.91 (no sharp cut-off); inconclusive means no clear call, values can overlap the other calls; inactive means mostly above about 0.92.
# Assay: chemical genetic growth profiling, strain panel (AID 1159580);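 further: tested at 20 µM; growth read once vehicle control cultures reached saturation at 30 °C; 1 = growth at the plate median or of vehicle wells; lower values mean less growth of the strain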
# Settings: S. cerevisiae deletion strains, growth OD
structure (smiles),measurement,setting,value
C=C(C)c1cc2cc(C(C)=O)c(O)cc2o1,normalized growth,"locus YAL013W, strain DEP1, hits give low values",0.948
same,normalized growth,"locus YAL021C, strain ccr4, hits give low values",0.981
same,normalized growth,"locus YAL026C, strain drs2, hits give low values",0.985
same,normalized growth,"locus YAL030W, strain snc1, hits give low values",0.974
same,normalized growth,"locus YBL061C, strain skt5, hits give low values",0.97
same,normalized growth,"locus YBR009C, strain hhf1, hits give low values",0.927
same,normalized growth,"locus YBR021W, strain FUR4, hits give low values",1.11
same,normalized growth,"locus YBR023C, strain chs3, hits give low values",0.94
same,normalized growth,"locus YBR171W, strain sec66, hits give low values",0.952
same,normalized growth,"locus YBR229C, strain ROT2, hits give low values",0.91 (active)
same,normalized growth,"locus YBR231C, strain swc5, hits give low values",0.961
same,normalized growth,"locus YBR279W, strain paf1, hits give low values",0.966
same,normalized growth,"locus YCL011C, strain gbp2, hits give low values",0.943
same,normalized growth,"locus YCL016C, strain dcc1, hits give low values",0.921
same,normalized growth,"locus YCL029C, strain bik1, hits give low values",0.961
same,normalized growth,"locus YCL069W, strain vba3, hits give low values",0.964
same,normalized growth,"locus YCR088W, strain abp1, hits give low values",0.965
same,normalized growth,"locus YDL005C, strain med2, hits give low values",0.991
same,normalized growth,"locus YDL035C, strain GPR1, hits give low values",0.93
same,normalized growth,"locus YDL040C, strain nat1, hits give low values",0.974
same,normalized growth,"locus YDL074C, strain BRE1, hits give low values",0.924
same,normalized growth,"locus YDL101C, strain DUN1, hits give low values",0.959
same,normalized growth,"locus YDL185W, strain tfp1, hits give low values",0.895 (active)
same,normalized growth,"locus YDL192W, strain arf1, hits give low values",0.893 (active)
same,normalized growth,"locus YDR001C, strain nth1, hits give low values",0.972
same,normalized growth,"locus YDR069C, strain doa4, hits give low values",0.998
same,normalized growth,"locus YDR101C, strain arx1, hits give low values",0.873 (active)
same,normalized growth,"locus YDR137W, strain rgp1, hits give low values",0.854
same,normalized growth,"locus YDR150W, strain NUM1, hits give low values",0.965
same,normalized growth,"locus YDR159W, strain sac3, hits give low values",0.992
same,normalized growth,"locus YDR162C, strain NBP2, hits give low values",0.926
same,normalized growth,"locus YDR195W, strain ref2",1.2 [resistant] (active)
same,normalized growth,"locus YDR297W, strain sur2, hits give low values",0.991
same,normalized growth,"locus YDR318W, strain mcm21, hits give low values",0.928
same,normalized growth,"locus YDR334W, strain swr1, hits give low values",0.983
same,normalized growth,"locus YDR335W, strain msn5, hits give low values",0.965
same,normalized growth,"locus YDR388W, hits give low values",0.947
same,normalized growth,"locus YDR392W, strain spt3, hits give low values",0.672 (active)
same,normalized growth,"locus YDR502C, strain sam2, hits give low values",0.968
same,normalized growth,"locus YEL003W, strain gim4, hits give low values",0.973
same,normalized growth,"locus YEL037C, strain rad23, hits give low values",0.979
same,normalized growth,"locus YEL061C, strain CIN8 (second series), hits give low values",0.958
same,normalized growth,"locus YEL061C, strain CIN8, hits give low values",0.94
same,normalized growth,"locus YER015W, strain faa2, hits give low values",0.958
same,normalized growth,"locus YER016W, strain bim1, hits give low values",0.975
same,normalized growth,"locus YER110C, hits give low values",0.894 (active)
same,normalized growth,"locus YER111C, strain swi4, hits give low values",0.97
same,normalized growth,"locus YER155C, strain BEM2 (second series), hits give low values",0.615 (active)
same,normalized growth,"locus YER155C, strain BEM2, hits give low values",0.967
same,normalized growth,"locus YER167W, strain BCK2, hits give low values",0.904
same,normalized growth,"locus YFR010W, strain ubp6, hits give low values",1
same,normalized growth,"locus YGL078C, strain dbp3, hits give low values",0.962
same,normalized growth,"locus YGL086W, strain mad1, hits give low values",0.928 (active)
same,normalized growth,"locus YGL167C, strain pmr1, hits give low values",0.956
same,normalized growth,"locus YGL173C, strain kem1, hits give low values",0.971
same,normalized growth,"locus YGL227W, strain vid30, hits give low values",0.967
same,normalized growth,"locus YGL240W, strain doc1, hits give low values",0.829 (active)
same,normalized growth,"locus YGL248W, strain PDE1, hits give low values",0.967
same,normalized growth,"locus YGL253W, strain hxk2, hits give low values",0.977
same,normalized growth,"locus YGR135W, strain pre9, hits give low values",0.971
same,normalized growth,"locus YGR252W, strain gcn5, hits give low values",0.916
same,normalized growth,"locus YHR013C, strain ard1, hits give low values",0.94
same,normalized growth,"locus YHR027C, strain rpn1, hits give low values",0.992
same,normalized growth,"locus YHR030C, strain SLT2, hits give low values",0.954 and 0.925
same,normalized growth,"locus YHR079C, strain IRE1 (second series), hits give low values",0.93
same,normalized growth,"locus YHR079C, strain IRE1, hits give low values",0.909
same,normalized growth,"locus YHR094C, strain hxt1, hits give low values",0.917 (active)
same,normalized growth,"locus YHR129C, strain ARP1, hits give low values",0.953
same,normalized growth,"locus YHR142W, strain chs7, hits give low values",0.907
same,normalized growth,"locus YHR200W, strain rpn10, hits give low values",0.883 (active)
same,normalized growth,"locus YIL066C, strain RNR3, hits give low values",0.919
same,normalized growth,"locus YIL073C, strain SPO22, hits give low values",0.899
same,normalized growth,"locus YIL125W, strain kgd1, hits give low values",0.934
same,normalized growth,"locus YIR030C, strain dcg1, hits give low values",0.929
same,normalized growth,"locus YJL092W, strain hpr5, hits give low values",0.973
same,normalized growth,"locus YJL095W, strain BCK1 (second series), hits give low values",0.974
same,normalized growth,"locus YJL095W, strain BCK1, hits give low values",0.95 and 0.932
same,normalized growth,"locus YJL115W, strain asf1, hits give low values",0.983
same,normalized growth,"locus YJL129C, strain trk1, hits give low values",0.926
same,normalized growth,"locus YJL134W, strain LCB3, hits give low values",0.951
same,normalized growth,"locus YJL154C, strain vps35, hits give low values",0.983
same,normalized growth,"locus YJL164C, strain tpk1, hits give low values",0.932
same,normalized growth,"locus YJL166W, strain qcr8, hits give low values",0.945
same,normalized growth,"locus YJL168C, strain set2, hits give low values",0.929 (active)
same,normalized growth,"locus YJL187C, strain SWE1 (second series), hits give low values",0.958
